Measurements: PubChem BioAssay (NCATS)
Inconclusive results are not listed. A call without a number means that no potency is given here. Calls of active or inactive are those of the source. Unless noted, calls follow the shape of the dose curve; as a rule, active = well fitted curve in the direction sought with a large enough effect in the repeat runs; inconclusive = weak or mixed curves; inactive = no such curve, though single readings can be large; an effect the other way counts as inactive or inconclusive.

Columns and labels:
[1] = molecular target: Calcium and integrin-binding protein 1 (Homo sapiens) (UniProt Q99828); assay: Primary qHTS for Identification of Calcium Integrin Binding Protein 1 (CIB1) Competitor (AID 1508620; active = well fitted curve in the direction sought with a large enough effect; an effect the other way counts as inactive or inconclusive;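 also: GST tagged CIB1 binding a fluorescein labelled alphaIIb integrin peptide tracer; top concentration of the series differs between compounds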); details: CIB1-GST / FITC-alphaIIb peptide fluorescence polarization; series mostly up to 57.7 µM
Method in brief: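 Fluorescence polarization competition: CIB1-GST (1 uM final) preincubated with compound 15 min at room temperature, then FITC-labeled alphaIIb peptide (100 nM final) added for another 15 min. Polarization read at Ex 480/Em 540.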

[2] = molecular target: Cytochrome P450 2D6 (Homo sapiens) (UniProt P10635); assay: Cytochrome P450 family 2 subfamily D member 6 (CYP2D6) small molecule antagonists: luciferase biochemical (cell-free) qHTS assay (AID 1645840); details: P450-Glo CYP2D6 enzyme, luciferin luminescence, 1 h; series mostly up to 57.4 µM; also: nearly all actives have a fitted effect of over 55% in size; also: potency is read from the fitted curve at half-maximal effect
Method in brief: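 P450-Glo luminescent screen: recombinant CYP2D6 enzyme–proluciferin substrate mix preincubated with compound 10 min at room temperature, then NADPH regeneration added for 1 h at room temperature. Detection reagent added for 20 min; luciferin light read as relative luminescence units.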

[3] = molecular target: Cytochrome P450 2C9 (Homo sapiens) (UniProt P11712); assay: Cytochrome P450 family 2 subfamily C member 9 (CYP2C9) small molecule antagonists: luciferase biochemical (cell-free) qHTS assay (AID 1645842); details: P450-Glo CYP2C9 enzyme assay, luciferin luminescence; series mostly up to 57.4 µM; also: nearly all actives have a fitted effect of over 55% in size; also: potency is read from the fitted curve at half-maximal effect
Method in brief: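 Luminescence, after 20 min with luciferin detection reagent, reflected CYP2C9 turnover during a 1 h NADPH-driven reaction at 37C. Enzyme-substrate mix contained 0.4% bovine serum albumin and was preincubated with compound 10 min at room temperature.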

[4] = Primary qHTS for inhibitors of nuclear receptor binding SET domain protein 2 (NSD2) in an isogenic RCH-ACV NSD2 p.E1099K mutant (9B) (AID 1645876; active = well fitted curve in the direction sought with a large enough effect; an effect the other way counts as inactive or inconclusive; also: nearly all actives have a fitted effect of over 70% in size); details: RCH-ACV NSD2 E1099K (9B) viability, CellTiter-Glo, 72 h; series mostly up to 44.9 µM
[5] = Primary qHTS for inhibitors of nuclear receptor binding SET domain protein 2 (NSD2) in an RCH-ACV wild type WT cells (2C) (AID 1645877; active = well fitted curve in the direction sought with a large enough effect; an effect the other way counts as inactive or inconclusive; also: nearly all actives have a fitted effect of over 70% in size); details: RCH-ACV (leukaemia line) NSD2 WT (2C) viability, CellTiter-Glo, 72 h; series mostly up to 44.9 µM

Chain of Cytochrome P450 2C9 (Homo sapiens) (P11712 whole entry, looked up): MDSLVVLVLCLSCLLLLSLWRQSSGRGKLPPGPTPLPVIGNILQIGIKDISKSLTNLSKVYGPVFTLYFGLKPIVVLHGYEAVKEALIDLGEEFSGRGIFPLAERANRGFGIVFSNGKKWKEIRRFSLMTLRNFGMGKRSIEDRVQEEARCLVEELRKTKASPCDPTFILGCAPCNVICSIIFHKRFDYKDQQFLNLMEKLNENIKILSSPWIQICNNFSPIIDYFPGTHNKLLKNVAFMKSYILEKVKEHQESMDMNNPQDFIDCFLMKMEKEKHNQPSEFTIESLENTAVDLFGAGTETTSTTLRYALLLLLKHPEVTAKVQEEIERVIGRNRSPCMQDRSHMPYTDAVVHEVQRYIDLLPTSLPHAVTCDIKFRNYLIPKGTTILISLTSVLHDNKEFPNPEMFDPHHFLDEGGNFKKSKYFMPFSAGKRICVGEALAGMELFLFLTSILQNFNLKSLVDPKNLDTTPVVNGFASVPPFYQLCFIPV
Chain of Cytochrome P450 2D6 (Homo sapiens) (P10635 whole entry, looked up): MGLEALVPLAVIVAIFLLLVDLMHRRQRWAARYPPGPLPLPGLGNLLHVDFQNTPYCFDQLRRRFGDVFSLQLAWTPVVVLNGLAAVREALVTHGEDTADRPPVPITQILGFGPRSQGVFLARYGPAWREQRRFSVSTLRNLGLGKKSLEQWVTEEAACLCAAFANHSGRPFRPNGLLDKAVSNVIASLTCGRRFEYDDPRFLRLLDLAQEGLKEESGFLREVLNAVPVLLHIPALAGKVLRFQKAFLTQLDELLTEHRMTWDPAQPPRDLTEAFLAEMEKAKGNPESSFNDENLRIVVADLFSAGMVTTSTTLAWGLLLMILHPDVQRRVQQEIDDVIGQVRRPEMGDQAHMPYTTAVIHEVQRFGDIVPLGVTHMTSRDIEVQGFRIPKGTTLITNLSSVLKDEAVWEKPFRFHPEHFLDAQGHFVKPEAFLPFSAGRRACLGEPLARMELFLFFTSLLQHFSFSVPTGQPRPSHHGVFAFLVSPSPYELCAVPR
Chain of Calcium and integrin-binding protein 1 (Homo sapiens) (Q99828 whole entry, looked up): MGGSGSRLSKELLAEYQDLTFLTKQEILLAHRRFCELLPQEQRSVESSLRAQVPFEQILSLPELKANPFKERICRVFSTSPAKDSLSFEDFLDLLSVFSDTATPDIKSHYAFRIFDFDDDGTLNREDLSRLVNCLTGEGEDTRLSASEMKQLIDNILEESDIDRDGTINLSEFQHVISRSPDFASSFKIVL

| SMILES | Potency [1] | Potency [2] | Potency [3] | Potency [4] | Potency [5] |
| --- | --- | --- | --- | --- | --- |
| COC(=O)[C@H](Cc1ccc([N+](=O)[O-])cc1)NC(=O)c1cccc2ccccc12 | inactive | 2.13 µM (active) | 3.79 µM (active) | inactive | inactive |
| CCCSc1nc(NC2CC2c2ccc(F)c(F)c2)c2nnn(C3CC(OCCO)C(O)C3O)c2n1 (stereo not drawn) | inactive | 21.3 µM (active) | 3.79 µM (active) |  |  |
| N[C@@H](CC(=O)Nc1ccc(Oc2cc(F)c(F)cc2Br)cc1)C(=O)O | inactive | inactive |  |  |  |
| CCC(=O)N1CCc2cc(OC)c(O)cc2C1 | inactive | 16.9 µM (active) |  |  |  |
| O=C(NC/C=C/CN1CCN(c2cccc(Cl)c2Cl)CC1)c1ccc(-c2ccccn2)cc1 | inactive | 1.2 µM (active) | 10.7 µM (active) |  |  |
| COc1ccc(-c2ccn(CC[C@](C)(C(=O)NO)S(C)(=O)=O)c(=O)c2)c(F)c1 | inactive | inactive | inactive |  |  |
| CCCNCCOc1ccc(NC(=O)c2c[nH]c3c2C(=O)CCC3)cc1F | inactive | inactive | inactive |  |  |
| C/C=C(\C)C(=O)OC1C(C)C2(O)C3C=C(C)C(=O)C3CC(CO)=CC2C2C(C)(C)C12OC(C)=O (stereo not drawn) | inactive |  |  |  |  |
| CC(C)NC(=O)c1ccc(C#Cc2ccncc2)cn1 | inactive | inactive | 0.601 µM (active) |  |  |
| C[C@@H](NC(=O)c1cc(C(=O)N[C@@H](Cc2ccccc2)[C@H](O)CNC2CC2)cc(N(C)S(C)(=O)=O)c1)c1ccccc1 | inactive | 4.77 µM (active) | 4.25 µM (active) | inactive |  |
| O=C(OC(C(F)(F)F)C(F)(F)F)N1CCN(Cc2cccc(Oc3ccccc3)c2)CC1 | inactive | 1.51 µM (active) | 19 µM (active) |  |  |
| Cc1cc(CNC(=O)c2cc(C(=O)NCc3ccc(F)c(C)c3)ncn2)ccc1F | inactive | inactive | inactive | inactive | inactive |
| Nc1nc(COC(=O)c2ccc([N+](=O)[O-])cc2)nc(Nc2ccccc2)n1 | inactive | inactive | 21.3 µM (active) | inactive | inactive |
| CCOC(=O)c1ccc(NC2CCCCC2)c(N)c1 | inactive | 9.52 µM (active) | 5.35 µM (active) |  |  |
| CC1(C)Oc2ncnc(N)c2N=C1c1ccc(C2CCC(CC(=O)O)CC2)cc1 (stereo not drawn) | inactive | inactive | inactive | inactive | inactive |
| CCCC(C(=O)O)c1c(C)nc2ccc(Cl)cc2c1-c1ccccc1 (stereo not drawn) | inactive | inactive | 21.3 µM (active) | inactive | inactive |
| COc1ccc(Oc2c(Cl)cnn(C3c4ccccc4-c4ccccc43)c2=O)cc1 | inactive | inactive | 9.52 µM (active) | inactive |  |
| Cc1ccc(COC(=O)N2CC[C@@H](CNc3ncccn3)[C@@H](F)C2)cc1 | inactive | 16.9 µM (active) | 13.5 µM (active) |  |  |
| CC1(C)CC=C(C#Cc2ccccc2)c2cc(/C=C/c3ccc(C(=O)O)cc3)ccc21 | inactive | inactive | 19 µM (active) | inactive |  |
| CC1(C)CC(NC(=O)C(=O)Nc2ccc(Cl)cc2)CC(C)(C)N1 | inactive | inactive | inactive | inactive | inactive |
| CN1CCc2cc(Cl)c(O)cc2[C@@H](c2cccc3c2OCC3)C1 | inactive | 0.477 µM (active) | inactive |  |  |
| CCOc1ccc(-c2nn3ncccc3c2-c2ccc(S(C)(=O)=O)cc2)cc1 | inactive | 1.07 µM (active) | 4.77 µM (active) |  |  |
| NC[C@H]1CCC[C@@H](CNC(=O)[C@@H](Cc2c[nH]c3ccccc23)NC(=O)N2CCC3(C=Cc4ccccc43)CC2)C1 | inactive | 10.5 µM (active) | 1.86 µM (active) |  |  |
| Cc1nnc(-c2ccc3occ(-c4ccc(S(C)=O)cc4)c3c2)o1 (stereo not drawn) | inactive | inactive | 19 µM (active) |  |  |
| CNC(=O)c1ccc2c(c1)CCO[C@H]2CCN1CCN(c2ccc(C(N)=O)cc2)CC1 | inactive | inactive | inactive | inactive | inactive |
| CNc1nc(Nc2cn(C(C)(C)C#N)nc2C)ncc1C(F)(F)F | inactive | inactive | 7.56 µM (active) | inactive | inactive |
| COc1ccnc(CCc2nc3ncccc3[nH]2)c1 | inactive | inactive | inactive | inactive | inactive |
| N#Cc1cc(-c2n[nH]c(-c3ccncc3)n2)ccn1 | inactive | inactive | 1.51 µM (active) | inactive | inactive |
| Cc1ccc2nc(NC(=O)CSc3nc4c(c(=O)n3-c3ccc(F)cc3)SCC4)sc2c1 | inactive | inactive | 3.38 µM (active) | inactive | inactive |
